Results taken from PubChem BioAssay (NCATS).
Results filed as inconclusive are left out. Activity calls are given as the source filed them. Unless noted, calls come from the whole dose curve; as a rule, active = well fitted curve in the direction sought with a large enough effect; inconclusive = small, poorly fitted or top-dose-only effect, or another doubt; inactive = no such curve, though single readings can be large; an effect the other way counts as inactive or inconclusive.

Assays:
[1] = Confirmation and Secondary Assay for Modulators of Hemoglobin Beta Chain Splicing at IVS2 705 locus (AID 930);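 note: HeLa cells stably expressing the EGFP-705 splicing reporter; GFP fluorescence per well restored by corrected splicing of the IVS2-705 intron in EGFP; series mostly up to about 46 µM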
Procedure, shortened: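 First, HeLa EGFP-705 cells are seeded at 500/well in Optimem with 2% FCS and left overnight. Next, compound or DMSO is added for 2 days. Finally wells are laser-scanned and total peak GFP intensity scored.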

[2] = qHTS Assay for Lipid Storage Modulators (AID 1519; calls by dose curve; note: potency is the fitted concentration of half-maximal effect); details: Drosophila S3 cells, BODIPY lipid droplet/cell ratio, laser cytometry, cells loaded with oleic acid
Procedure, shortened: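 Cells seeded at 5,000 per well were treated with compounds over a concentration series and loaded with oleic acid (400 uM, as added). Lipid droplet fluorescence (488 nm excitation, 500-530 nm channel) was read by laser-scanning cytometry and normalized to 20 uM Triacsin C.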

[3] = target: Ubiquitin carboxyl-terminal hydrolase 1 (Homo sapiens) (UniProt O94782); experiment: Inhibitors of USP1/UAF1: Pilot qHTS (AID 504865); note: potency is the fitted concentration of half-maximal effect; nearly all actives have a fitted effect of over 35% in size
Sequence of Ubiquitin carboxyl-terminal hydrolase 1 (Homo sapiens) (O94782 whole entry, looked up): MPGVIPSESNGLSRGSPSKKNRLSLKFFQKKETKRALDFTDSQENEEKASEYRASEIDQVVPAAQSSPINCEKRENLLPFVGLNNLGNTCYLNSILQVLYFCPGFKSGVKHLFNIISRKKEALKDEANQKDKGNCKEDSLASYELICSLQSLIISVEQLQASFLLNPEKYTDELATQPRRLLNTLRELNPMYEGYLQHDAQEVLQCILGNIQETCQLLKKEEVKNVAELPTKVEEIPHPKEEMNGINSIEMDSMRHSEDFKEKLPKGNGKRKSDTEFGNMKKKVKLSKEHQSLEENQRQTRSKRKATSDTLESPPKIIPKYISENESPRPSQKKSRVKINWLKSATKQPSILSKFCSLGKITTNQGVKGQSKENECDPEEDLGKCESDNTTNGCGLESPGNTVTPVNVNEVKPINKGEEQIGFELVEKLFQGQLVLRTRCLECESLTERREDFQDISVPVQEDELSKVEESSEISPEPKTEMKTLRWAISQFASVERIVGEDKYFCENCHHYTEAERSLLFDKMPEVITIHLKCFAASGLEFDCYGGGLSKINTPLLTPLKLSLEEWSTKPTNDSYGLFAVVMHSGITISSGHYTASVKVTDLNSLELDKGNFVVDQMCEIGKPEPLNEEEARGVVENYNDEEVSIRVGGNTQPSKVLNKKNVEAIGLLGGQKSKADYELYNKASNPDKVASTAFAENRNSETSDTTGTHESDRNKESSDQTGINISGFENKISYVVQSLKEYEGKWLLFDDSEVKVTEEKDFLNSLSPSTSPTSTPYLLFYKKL
Procedure, shortened: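 Kinetic fluorescence assay: 1nM USP1/UAF1, 15 min compound preincubation, then 150nM Ub-Rho; 480/540 nm.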

[4] = test system: Zika virus NS2B-NS3 protease (linked construct); experiment: Confirmatory screen NINDS AMC qHTS for Zika virus inhibitors (AID 1347152); note: nearly all actives have a fitted effect of over 70% in size; note: potency is the fitted concentration of half-maximal effect
Procedure, shortened: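 In this dose-response qHTS, AMC release from 10 microM Bz-Nle-KRR-AMC by 1 nM linked protease is measured over 15 minutes (about 20% conversion) at pH 8.0. Percent inhibition is fitted to a 4-parameter Hill curve.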

[5] = test system: Zika virus NS2B-NS3 protease (unlinked complex); experiment: Confirmatory screen GU AMC qHTS for Zika virus inhibitors (AID 1347153); note: nearly all actives have a fitted effect of over 70% in size;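 for Potency: enzyme at 25 nM with substrate at 10 µM below its Km of 18.3 µM; potency is the fitted concentration of half-maximal effect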
Procedure, shortened: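 Compounds were preincubated 15 min at room temperature with 25 nM noncovalent NS2B-NS3 protease at pH 8.0; AMC substrate added at 10 microM and 15-min fluorescence gain (340/450 nm) converted to percent inhibition, fitted 4-parameter.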

[6] = Confirmatory screen NINDS Rhodamine qHTS for Zika virus inhibitors (AID 1347161); note: potency is the fitted concentration of half-maximal effect; nearly all actives have a fitted effect of over 60% in size
Procedure, shortened: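 Kinetic fluorescence (Ex 480 nm, Em 540 nm) over 15 min with 1.5 microM Rhodamine110 peptide and 25 nM linked protease.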

[7] = test system: Zika virus NS2B-NS3 protease (linked construct); experiment: 384 well plate NINDS Rhodamine confirmatory qHTS for Zika virus inhibitors (AID 1347164); note: nearly all actives have a fitted effect of over 65% in size; note: potency is the fitted concentration of half-maximal effect
Procedure, shortened: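 Compounds are incubated about 15 minutes with linked protease (5, 30 or 60 nM final). Rhodamine 110-tagged Ac-LKRR substrate (10 microM final) is added and fluorescence measured after 25 minutes.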

[8] = Vero cells viability qHTS for Zika virus inhibitors (AID 1347167)
Procedure, shortened: (§1)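 Luminescent ATP readout (CellTiter Glo) after 30 min at 37 degrees C gives viability; cells in DMEM + 4% FBS were treated 24 to 48 hours with compound, following overnight attachment.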

[9] = HepG2 cells viability qHTS for Zika virus inhibitors (AID 1347168)
Procedure, shortened: as §1

[10] = Tertiary RLuc qRT-PCR qHTS assay for Zika virus inhibitors (AID 1347169); note: nearly all actives have a fitted effect of over 55% in size; note: potency is the fitted concentration of half-maximal effect
Procedure, shortened: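 Orthogonal cell-based infection assay using recombinant ZIKV-RLuc (Cambodian) in Vero cells; compound added prior to virus at MOI 1-2. Incubation lasts 48-72 hrs at 37 degrees C before live-cell Renilla substrate is added and luminescence measured.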

[11] = Primary qHTS for small molecule stabilizers of the endoplasmic reticulum resident proteome: Secreted ER Calcium Modulated Protein (SERCaMP) assay (AID 1508630)
Procedure, shortened: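 The SH-SY5Y reporter protocol was run at 3 concentrations up to 38.3 uM (primary) or 11 concentrations (follow-up): 16 h compound, 100 nM thapsigargin for 4 h, then extracellular luciferase luminescence.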

[12] = target: Cytochrome P450 2D6 (Homo sapiens) (UniProt P10635); experiment: Cytochrome P450 family 2 subfamily D member 6 (CYP2D6) small molecule antagonists: luciferase biochemical (cell-free) qHTS assay (AID 1645840; active = well fitted curve in the direction sought with a large enough effect in the repeat runs; an effect the other way counts as inactive or inconclusive; note: potency is the fitted concentration of half-maximal effect; nearly all actives have a fitted effect of over 55% in size)
Sequence of Cytochrome P450 2D6 (Homo sapiens) (P10635 whole entry, looked up): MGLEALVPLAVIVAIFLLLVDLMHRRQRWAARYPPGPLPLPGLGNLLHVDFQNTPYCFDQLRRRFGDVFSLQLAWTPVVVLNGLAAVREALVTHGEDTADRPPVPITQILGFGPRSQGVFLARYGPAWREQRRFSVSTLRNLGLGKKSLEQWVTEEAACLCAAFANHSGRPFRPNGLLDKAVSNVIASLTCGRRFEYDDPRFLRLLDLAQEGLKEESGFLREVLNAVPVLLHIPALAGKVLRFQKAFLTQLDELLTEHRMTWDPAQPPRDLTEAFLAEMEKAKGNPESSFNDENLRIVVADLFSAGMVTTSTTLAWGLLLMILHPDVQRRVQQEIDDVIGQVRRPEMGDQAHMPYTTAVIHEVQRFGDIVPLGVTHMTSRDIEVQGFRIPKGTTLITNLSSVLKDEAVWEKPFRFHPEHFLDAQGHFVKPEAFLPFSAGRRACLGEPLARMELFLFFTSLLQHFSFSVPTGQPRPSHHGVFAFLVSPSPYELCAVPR
Procedure, shortened: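 P450-Glo CYP2D6 system: proluciferin substrate converted by enzyme to luciferin, read by luminescence proportional to activity. Enzyme-substrate mix with compound 10 min at room temperature, then NADPH regeneration 1 h before detection reagent.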

[13] = target: Cytochrome P450 2C9 (Homo sapiens) (UniProt P11712); experiment: Cytochrome P450 family 2 subfamily C member 9 (CYP2C9) small molecule antagonists: luciferase biochemical (cell-free) qHTS assay (AID 1645842; active = well fitted curve in the direction sought with a large enough effect in the repeat runs; an effect the other way counts as inactive or inconclusive; note: potency is the fitted concentration of half-maximal effect; nearly all actives have a fitted effect of over 55% in size)
Sequence of Cytochrome P450 2C9 (Homo sapiens) (P11712 whole entry, looked up): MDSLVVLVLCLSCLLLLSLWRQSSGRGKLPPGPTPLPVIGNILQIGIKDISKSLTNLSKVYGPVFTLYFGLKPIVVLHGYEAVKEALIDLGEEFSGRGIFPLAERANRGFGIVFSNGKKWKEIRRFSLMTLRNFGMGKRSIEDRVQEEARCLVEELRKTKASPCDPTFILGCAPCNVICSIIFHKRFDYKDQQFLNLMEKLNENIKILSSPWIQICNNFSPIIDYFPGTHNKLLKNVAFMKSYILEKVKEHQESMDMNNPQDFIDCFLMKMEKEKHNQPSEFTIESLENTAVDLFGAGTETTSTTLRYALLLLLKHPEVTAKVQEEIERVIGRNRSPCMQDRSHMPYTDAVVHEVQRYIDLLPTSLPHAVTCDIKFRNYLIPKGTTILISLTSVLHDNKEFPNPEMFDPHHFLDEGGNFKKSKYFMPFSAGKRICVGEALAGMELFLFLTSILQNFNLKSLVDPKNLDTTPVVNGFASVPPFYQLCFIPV
Procedure, shortened: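 P450-Glo CYP2C9 system: proluciferin substrate with enzyme in mix containing 0.4% BSA, 10 min at room temperature, then NADPH regeneration solution added and incubated 1 h at 37C. Detection reagent stopped reaction; luminescence read after 20 min as RLU.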

[14] = target: Rap guanine nucleotide exchange factor 3 (Homo sapiens) (UniProt O95398); experiment: Confirmatory qHTS for agonist of cAMP-regulated guanine nucleotide exchange factor 3 (EPAC1) (AID 1645881);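 note: EPAC1 catalysed release of BODIPY-GDP from Rap1B seen as fluorescence loss; nearly all actives have a fitted effect of over 75% in size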
Sequence of Rap guanine nucleotide exchange factor 3 (Homo sapiens) (O95398 whole entry, looked up): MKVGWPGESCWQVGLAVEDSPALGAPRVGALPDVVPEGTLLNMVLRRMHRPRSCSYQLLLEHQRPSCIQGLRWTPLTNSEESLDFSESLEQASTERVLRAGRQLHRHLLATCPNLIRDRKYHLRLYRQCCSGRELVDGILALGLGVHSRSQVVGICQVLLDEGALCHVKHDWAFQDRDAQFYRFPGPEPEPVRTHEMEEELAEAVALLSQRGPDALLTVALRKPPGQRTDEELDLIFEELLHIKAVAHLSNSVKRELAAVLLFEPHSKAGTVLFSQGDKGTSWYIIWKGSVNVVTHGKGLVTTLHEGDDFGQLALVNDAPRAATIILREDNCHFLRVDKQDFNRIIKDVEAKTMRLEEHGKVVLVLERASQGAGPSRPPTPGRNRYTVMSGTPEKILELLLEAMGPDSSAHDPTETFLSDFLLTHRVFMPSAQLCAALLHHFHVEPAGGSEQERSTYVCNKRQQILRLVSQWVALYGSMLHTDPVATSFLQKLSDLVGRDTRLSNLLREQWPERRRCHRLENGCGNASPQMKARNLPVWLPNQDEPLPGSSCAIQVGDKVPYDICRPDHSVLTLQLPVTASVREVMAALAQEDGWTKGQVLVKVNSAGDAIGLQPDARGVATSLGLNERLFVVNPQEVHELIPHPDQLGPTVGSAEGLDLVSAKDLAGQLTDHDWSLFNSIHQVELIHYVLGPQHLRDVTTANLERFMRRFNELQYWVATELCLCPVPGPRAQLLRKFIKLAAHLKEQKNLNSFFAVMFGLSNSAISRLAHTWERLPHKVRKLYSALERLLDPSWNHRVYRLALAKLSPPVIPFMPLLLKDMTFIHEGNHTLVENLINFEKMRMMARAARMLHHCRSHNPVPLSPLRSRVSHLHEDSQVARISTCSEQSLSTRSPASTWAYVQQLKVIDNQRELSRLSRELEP

[15] = target: Rap guanine nucleotide exchange factor 4 (Homo sapiens) (UniProt Q8WZA2); experiment: Confirmatory qHTS for agonist of cAMP-regulated guanine nucleotide exchange factor 4 (EPAC2) (AID 1645884);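 note: nucleotide exchange releases bodipy-GDP from Rap1 and this lowers its fluorescence; nearly all actives have a fitted effect of over 65% in size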
Sequence of Rap guanine nucleotide exchange factor 4 (Homo sapiens) (Q8WZA2 whole entry, looked up): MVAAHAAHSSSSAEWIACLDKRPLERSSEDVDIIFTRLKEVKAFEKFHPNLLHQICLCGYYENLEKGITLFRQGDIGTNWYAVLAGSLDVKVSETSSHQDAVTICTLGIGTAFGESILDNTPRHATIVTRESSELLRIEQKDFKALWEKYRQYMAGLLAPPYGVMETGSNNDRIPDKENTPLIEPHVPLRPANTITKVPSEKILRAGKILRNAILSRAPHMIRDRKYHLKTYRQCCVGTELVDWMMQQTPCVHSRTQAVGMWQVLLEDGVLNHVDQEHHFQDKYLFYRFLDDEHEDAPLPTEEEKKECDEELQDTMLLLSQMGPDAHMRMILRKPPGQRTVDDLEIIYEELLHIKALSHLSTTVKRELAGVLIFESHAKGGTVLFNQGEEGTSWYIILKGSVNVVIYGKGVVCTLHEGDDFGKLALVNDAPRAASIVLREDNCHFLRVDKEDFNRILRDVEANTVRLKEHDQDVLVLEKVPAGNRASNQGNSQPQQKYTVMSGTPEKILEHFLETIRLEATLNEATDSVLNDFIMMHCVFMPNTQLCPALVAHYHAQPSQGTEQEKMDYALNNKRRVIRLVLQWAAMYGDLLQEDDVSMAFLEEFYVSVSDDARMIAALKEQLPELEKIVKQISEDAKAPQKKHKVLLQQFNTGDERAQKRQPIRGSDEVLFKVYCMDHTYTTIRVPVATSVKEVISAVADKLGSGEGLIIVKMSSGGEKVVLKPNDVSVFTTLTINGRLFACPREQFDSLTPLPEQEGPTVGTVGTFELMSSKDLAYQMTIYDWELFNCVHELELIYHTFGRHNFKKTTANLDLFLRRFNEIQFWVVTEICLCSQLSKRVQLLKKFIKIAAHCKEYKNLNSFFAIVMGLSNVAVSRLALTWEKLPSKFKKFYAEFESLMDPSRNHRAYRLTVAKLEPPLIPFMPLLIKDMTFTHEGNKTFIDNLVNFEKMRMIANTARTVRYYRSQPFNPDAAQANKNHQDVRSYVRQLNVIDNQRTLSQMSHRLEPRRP

[16] = target: Glutathione peroxidase 1 (Homo sapiens) (UniProt P07203); experiment: Primary qHTS Assay for Inhibitors of Recombinant Selenoprotein Glutathione Peroxidase 1 (GPX1) (AID 1845191); note: nearly all actives have a fitted effect of over 65% in size
Sequence of Glutathione peroxidase 1 (Homo sapiens) (P07203 whole entry, looked up): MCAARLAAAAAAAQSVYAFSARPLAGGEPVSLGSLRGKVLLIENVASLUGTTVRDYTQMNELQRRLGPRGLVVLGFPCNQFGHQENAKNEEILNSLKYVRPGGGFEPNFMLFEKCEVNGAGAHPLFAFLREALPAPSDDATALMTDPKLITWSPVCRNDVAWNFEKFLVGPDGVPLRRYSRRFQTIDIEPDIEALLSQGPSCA
Procedure, shortened: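 NADPH consumption tracked by fluorescence at 340/450 nm between t=0 and t=15 min, room temperature. Final mix: 10 nM GPX1, 100 nM glutathione reductase, 1 mM GSH, 0.5 mM NADPH, 0.5 mM cumene hydroperoxide, 0.01% BSA; 30 min compound–enzyme preincubation.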

[17] = target: Phospholipid hydroperoxide glutathione peroxidase GPX4 (Homo sapiens) (UniProt P36969); experiment: Primary qHTS Assay for Inhibitors of Recombinant Selenoprotein Glutathione Peroxidase 4 (GPX4) (AID 1845192); details: outcome: dose series up to 50 µM unless noted; note: potency is the fitted concentration of half-maximal effect; nearly all actives have a fitted effect of over 65% in size
Sequence of Phospholipid hydroperoxide glutathione peroxidase GPX4 (Homo sapiens) (P36969 whole entry, looked up): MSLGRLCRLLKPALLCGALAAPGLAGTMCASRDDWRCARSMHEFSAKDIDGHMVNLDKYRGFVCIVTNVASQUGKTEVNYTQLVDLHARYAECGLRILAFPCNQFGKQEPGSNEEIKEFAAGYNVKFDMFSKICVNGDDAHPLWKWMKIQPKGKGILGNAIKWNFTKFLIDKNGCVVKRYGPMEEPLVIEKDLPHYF
Procedure, shortened: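 NADPH consumption followed by fluorescence at 340/450 nm, t=0 and after 15 min at room temperature. Reaction started with cumene hydroperoxide (0.5 mM final) after 30 min compound–GPX4 preincubation; final 200 nM GPX4, 100 nM GR, 1 mM GSH, 0.5 mM NADPH.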

Furin (Homo sapiens) = Furin (Homo sapiens) (UniProt P09958); experiment: Furin counterscreen qHTS for Zika virus inhibitors (AID 1347149); note: nearly all actives have a fitted effect of over 70% in size; note: potency is the fitted concentration of half-maximal effect
Sequence of Furin (Homo sapiens) (P09958 whole entry, looked up): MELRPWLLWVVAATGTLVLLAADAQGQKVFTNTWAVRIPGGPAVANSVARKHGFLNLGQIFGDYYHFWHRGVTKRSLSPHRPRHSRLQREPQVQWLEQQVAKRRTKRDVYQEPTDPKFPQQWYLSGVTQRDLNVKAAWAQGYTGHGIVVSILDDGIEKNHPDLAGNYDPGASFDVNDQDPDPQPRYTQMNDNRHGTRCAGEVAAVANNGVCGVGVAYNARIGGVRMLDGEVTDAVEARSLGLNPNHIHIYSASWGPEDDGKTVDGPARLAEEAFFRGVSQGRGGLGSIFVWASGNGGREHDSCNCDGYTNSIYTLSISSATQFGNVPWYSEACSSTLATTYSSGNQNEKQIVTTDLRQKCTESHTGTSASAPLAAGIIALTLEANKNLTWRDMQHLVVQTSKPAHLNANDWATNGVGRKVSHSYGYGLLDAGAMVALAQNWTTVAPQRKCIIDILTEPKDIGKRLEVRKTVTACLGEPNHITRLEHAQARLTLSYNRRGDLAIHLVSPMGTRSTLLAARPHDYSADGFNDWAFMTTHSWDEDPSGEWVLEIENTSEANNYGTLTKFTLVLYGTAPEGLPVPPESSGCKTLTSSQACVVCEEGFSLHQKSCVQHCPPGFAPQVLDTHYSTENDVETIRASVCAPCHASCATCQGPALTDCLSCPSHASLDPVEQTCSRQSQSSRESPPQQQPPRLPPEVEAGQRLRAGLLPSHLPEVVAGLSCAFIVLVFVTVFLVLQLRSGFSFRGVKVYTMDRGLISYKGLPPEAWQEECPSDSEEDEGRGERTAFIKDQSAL
Procedure, shortened: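 Counterscreen measures cleavage of 2 microM BOC-RVRR-AMC, below its ~15 microM Km, by 5 nM full-length human furin at pH 7.0 after a 15-min compound preincubation. Inhibition derives from the 15-min fluorescence increase at 37C.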

[18] = target: Rap guanine nucleotide exchange factor 3 (Homo sapiens) (UniProt O95398); experiment: Confirmatory qHTS for antagonist of cAMP-regulated guanine nucleotide exchange factor 3 (EPAC1) (AID 1645880); note: nearly all actives have a fitted effect of over 55% in size
Procedure, shortened: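 Released BODIPY-GDP fluoresces less than Rap1-bound BODIPY-GDP; the signal is followed at 480/540 nm at 5-min intervals over 30 min, after 5 min at room temperature. Reactions contain 100 nM EPAC1, 250 nM RAP1B-BODIPY-GDP and 50 uM GDP; results are normalized to ATA and DMSO.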

[19] = target: Rap guanine nucleotide exchange factor 4 (Homo sapiens) (UniProt Q8WZA2); experiment: Confirmatory qHTS for antagonist of cAMP-regulated guanine nucleotide exchange factor 4 (EPAC2) (AID 1645885); note: nearly all actives have a fitted effect of over 25% in size
[20] = target: Rap guanine nucleotide exchange factor 3 (Homo sapiens) (UniProt O95398); experiment: Counterscreen qHTS for antagonist of cAMP-regulated guanine nucleotide exchange factor 3 (EPAC1) (AID 1645888)
Procedure, shortened: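 Rap1B-BODIPY-GDP 250 nM + GDP 50 uM; cpds 7-pt, final 9.74 nM–152 uM (activator mode) or from 7.32 nM upwards (inhibitor mode); RT; FI 480/540 nm at 5 and 30 min, then ± cAMP, reread.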

[21] = test system: Zika virus NS2B-NS3 protease (linked); experiment: 384 well plate NINDS AMC confirmatory qHTS for Zika virus inhibitors (AID 1347163);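 note: linked protease at 5 30 or 60 nM final depending on run; fluorescence of AMC released from Ac-VKTGKR-AMC peptide cleaved by the protease; top concentration of the series differs between compounds; nearly all actives have a fitted effect of over 50% in size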
Procedure, shortened: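 Enzyme (5, 30 or 60 nM final) first met test compounds for ~15 min. The AMC-tagged peptide Ac-VKTGKR-AMC followed at 30 microM. Fluorescence was then recorded at 25 min and scaled against no-enzyme and no-inhibitor wells.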

CCOc1nc2cccc(C(=O)OC(C)OC(=O)OC3CCCCC3)c2n1Cc1ccc(-c2ccccc2-c2nn[nH]n2)cc1 (centres undefined)
inactive: outcome [1] | Potency [8] | Potency [9] | Potency [11] | outcome [14] | outcome [15] | Potency [16]
-78.8%: max response ([2]; measured here: lipid channel max response)
-28.3%: max response ([2]; measured here: cell count channel max response)
active: Potency [2] 7.94 µM | Potency [3] 22.4 µM | Potency [4] 12.1 µM | Potency [5] 17.1 µM | Potency [6] 1.24 µM | Potency [7] 12.6 µM | Potency [10] 14.7 µM | Potency [12] 13.5 µM | Potency [13] 4.77 µM | Potency [17] 7.94 µM

CCOC(=O)c1ccc(NC(=O)CSc2nc(-c3ccc(OC)cc3)cc(C(F)(F)F)c2C#N)cc1
inactive: Potency (Furin (Homo sapiens)) | Potency [18] | outcome [14] | outcome [15] | Potency [19] | outcome [20]

CCOC(=O)c1ccc(NC(=O)CSc2nc(-c3ccc(F)cc3)cc(C(F)(F)F)c2C#N)cc1
inactive: Potency (Furin (Homo sapiens)) | Potency [21] | Potency [7]

O=c1oc2ccc3ccccc3c2cc1-c1nnc(Nc2cc(C(F)(F)F)ccc2Cl)s1
inactive: Potency (Furin (Homo sapiens)) | Potency [10]

COC(=O)[C@H](Cc1ccc(OC)cc1)NC(=O)[C@H]1CN(S(=O)(=O)c2ccccc2)CCN1S(=O)(=O)c1ccccc1
inactive: Potency [4] | Potency [5]

COc1ccc(C(=O)Nc2ccc(C(=O)OCc3cc(=O)n4nc(C5CC5)sc4n3)cc2)cc1
active: Potency (Furin (Homo sapiens)) 13.2 µM
inactive: Potency [10]

O=C(O)COc1ccc(-c2nccc3c2C(=O)N(Cc2cccc(C(F)(F)F)c2)CC(COc2cccnc2)O3)cc1 (centres undefined)
inactive: Potency [4] | Potency [5]

COc1cccc(C(=O)Nc2ccc(C(=O)OCc3cc(=O)n4nc(C5CC5)sc4n3)cc2)c1
inactive: Potency [21] | Potency [7]
active: Potency (Furin (Homo sapiens)) 41.8 µM
